From PubChem BioAssay AID1159580 (chemical genetic matrix, 2015)
Values joined by “and” are separate entries in the source; they are usually repeats but may differ in a detail not shown here. Equal entries are not always repeated. Screen size: about 5,500 compounds; about 2,000 (36%) were called active. About 18% were inconclusive and are not listed. Cut-off read from the data, not from the text of the source: active = normalized growth mostly below about 0.91 (no sharp cut-off); inconclusive = no clear call, values can overlap the other calls; inactive = mostly above about 0.92. Some of the results follow.

Assay: chemical genetic growth profiling, strain panel (AID 1159580);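 note: tested at 20 µM; growth read once vehicle control cultures reached saturation at 30 °C; 1 = growth at the plate median or of vehicle wells; lower values mean less growth of the strain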
Conditions: S. cerevisiae deletion strains, growth OD

Measured: normalized growth

O=C1NC(O)=NC1(c1ccccc1)c1ccccc1
inactive: locus YAL013W, strain DEP1, hits give low values 1.01 and 0.988 | locus YAL021C, strain ccr4, hits give low values 1.01 | locus YAL026C, strain drs2, hits give low values 1.01 | locus YAL030W, strain snc1, hits give low values 1.02 | locus YAL040C, strain CLN3, hits give low values 0.959 | locus YBL061C, strain skt5, hits give low values 1.01 | locus YBR009C, strain hhf1, hits give low values 1 | locus YBR021W, strain FUR4, hits give low values 0.995 | locus YBR023C, strain chs3, hits give low values 1.03 | locus YBR171W, strain sec66, hits give low values 1.02 | locus YBR229C, strain ROT2, hits give low values 1 | locus YBR231C, strain swc5, hits give low values 1.02 | locus YBR279W, strain paf1, hits give low values 1.01 | locus YCL011C, strain gbp2, hits give low values 1.02 | locus YCL016C, strain dcc1, hits give low values 1.02 | locus YCL029C, strain bik1, hits give low values 1.03 | locus YCL061C, strain MRC1 (second series), hits give low values 0.986 | locus YCL061C, strain MRC1, hits give low values 1.01 | locus YCL069W, strain vba3, hits give low values 1.02 | locus YCR088W, strain abp1, hits give low values 1.01 | locus YDL005C, strain med2, hits give low values 1.03 | locus YDL035C, strain GPR1, hits give low values 1.01 | locus YDL040C, strain nat1, hits give low values 1.02 | locus YDL074C, strain BRE1, hits give low values 1.02 | locus YDL101C, strain DUN1, hits give low values 1.01 | locus YDL134C, strain PPH21, hits give low values 1.01 | locus YDL185W, strain tfp1, hits give low values 1.01 | locus YDL192W, strain arf1, hits give low values 1.01 | locus YDR001C, strain nth1, hits give low values 1.02 | locus YDR069C, strain doa4, hits give low values 0.999 | locus YDR101C, strain arx1, hits give low values 1.01 | locus YDR137W, strain rgp1, hits give low values 1.04 | locus YDR150W, strain NUM1, hits give low values 1.01 | locus YDR159W, strain sac3, hits give low values 0.98 | locus YDR162C, strain NBP2, hits give low values 1.01 | locus YDR195W, strain ref2 0.987 | locus YDR297W, strain sur2, hits give low values 1.02 | locus YDR318W, strain mcm21, hits give low values 1.02 | locus YDR334W, strain swr1, hits give low values 1.01 | locus YDR335W, strain msn5, hits give low values 1.02 | locus YDR363W, strain ESC2, hits give low values 0.954 | locus YDR388W, hits give low values 1.02 | locus YDR392W, strain spt3, hits give low values 0.932 | locus YDR502C, strain sam2, hits give low values 1 | locus YEL003W, strain gim4, hits give low values 1 | locus YEL037C, strain rad23, hits give low values 1.01 | locus YEL061C, strain CIN8 (second series), hits give low values 1.02 | locus YEL061C, strain CIN8, hits give low values 1.01 | locus YER002W, strain NOP16, hits give low values 0.972 | locus YER015W, strain faa2, hits give low values 1 | locus YER016W, strain bim1, hits give low values 1.02 | locus YER110C, hits give low values 1.01 | locus YER111C, strain swi4, hits give low values 1.02 | locus YER155C, strain BEM2 (second series), hits give low values 0.994 | locus YER155C, strain BEM2, hits give low values 1.02 | locus YER167W, strain BCK2, hits give low values 1.01 | locus YFR010W, strain ubp6, hits give low values 1.01 | locus YGL078C, strain dbp3, hits give low values 1.01 | locus YGL086W, strain mad1, hits give low values 0.997 | locus YGL167C, strain pmr1, hits give low values 1.03 | locus YGL173C, strain kem1, hits give low values 1.01 | locus YGL227W, strain vid30, hits give low values 1.02 | locus YGL240W, strain doc1, hits give low values 1.01 | locus YGL248W, strain PDE1, hits give low values 1.01 | locus YGL253W, strain hxk2, hits give low values 1.01 | locus YGR078C, strain PAC10, hits give low values 1.01 | locus YGR135W, strain pre9, hits give low values 1.01 | locus YGR229C, strain SMI1, hits give low values 0.998 | locus YGR252W, strain gcn5, hits give low values 0.923 | locus YHR013C, strain ard1, hits give low values 1.02 | locus YHR027C, strain rpn1, hits give low values 1.01 | locus YHR030C, strain SLT2, hits give low values 1.01 and 0.991 | locus YHR079C, strain IRE1 (second series), hits give low values 1.03 | locus YHR079C, strain IRE1, hits give low values 0.991 | locus YHR094C, strain hxt1, hits give low values 1.01 | locus YHR129C, strain ARP1, hits give low values 1.01 | locus YHR142W, strain chs7, hits give low values 1.03 | locus YHR200W, strain rpn10, hits give low values 1.01 | locus YIL066C, strain RNR3, hits give low values 1.02 | locus YIL073C, strain SPO22, hits give low values 1.03 | locus YIL125W, strain kgd1, hits give low values 1.01 | locus YIR030C, strain dcg1, hits give low values 1.01 | locus YJL092W, strain hpr5, hits give low values 1.01 | locus YJL095W, strain BCK1 (second series), hits give low values 1.02 | locus YJL095W, strain BCK1, hits give low values 1.01 | locus YJL115W, strain asf1, hits give low values 1.01 | locus YJL129C, strain trk1, hits give low values 1.02 | locus YJL134W, strain LCB3, hits give low values 1 | locus YJL154C, strain vps35, hits give low values 1.02 | locus YJL164C, strain tpk1, hits give low values 1.01 | locus YJL166W, strain qcr8, hits give low values 1.02 | locus YJL168C, strain set2, hits give low values 1.01 | locus YJL187C, strain SWE1 (second series), hits give low values 1.02 | locus YJL187C, strain SWE1, hits give low values 1.02 | locus YJR043C, strain POL32, hits give low values 1.01 | locus YJR066W, strain TOR1, hits give low values 0.96
